Our source for the outcome and AC50 values is PubChem BioAssay (EPA / NIEHS).

Records with an inconclusive call do not appear. The source made the active and inactive calls. How the source made its calls, unless noted: active means hit-call score of the fitted dose curve at least 0.9, where 1 is the maximum; inactive means score below 0.9.

A short description of experiment [1]: ACEA_ER_80hr: ACEA Biosciences xCELLigence Real-Time Cell Analysis on Estrogen Receptor Agonism for Proliferation (AID 2282667; active means hit-call score of the fitted dose curve at least 0.9, where 1 is the maximum). Conditions: T47D proliferation, impedance (xCELLigence), 80 h. The essentials: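 Real-time impedance growth kinetics of human T-47D breast cells read 80 h after dosing, gain-of-signal fitted relative to DMSO. Compounds: 1:4 serial series, top final concentration 100 uM, n = 2.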

Experiment [2] is described as follows: APR_HepG2_MicrotubuleCSK_1hr: Apredica 1-hour HepG2 Assay for Microtubule CSK Stabilty (AID 2282669). As to conditions: HepG2 microtubule cytoskeleton imaging, actives raise or lower the signal. Summed up:
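Alpha-tubulin immunofluorescence, imaged by automated high-content microscopy with Hoechst nuclear segmentation, measured cytoskeletal change after 1 h dosing of HepG2 at 0.39–200 uM in 0.5% DMSO. Activity fitted in both directions relative to DMSO.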

A short description of experiment [3]: APR_HepG2_NuclearSize_1hr: Apredica 1-hour HepG2 Assay for Nuclear Size (AID 2282670). Conditions: high-content imaging, actives raise or lower the signal. The essentials: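 Nuclear size measured by high-content imaging of Hoechst 33342 nuclear stain after formaldehyde fixation; human HepG2 line exposed 1 hr to compounds at 0.39–200 uM in 0.5% DMSO, with bidirectional curve fitting relative to DMSO.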

A short description of experiment [4]: APR_HepG2_p53Act_1hr: Apredica 1-hour HepG2 Assay for p53 Activation (AID 2282671). Conditions: high-content imaging, actives raise or lower the signal. The essentials:
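After 1 h exposure (0.39–200 uM, 0.5% DMSO final, duplicates), fixed HepG2 cells were labelled with anti-p53 antibody plus Hoechst nuclear stain. Fluorescence quantified by automated 20x imaging; changes fitted in both directions against DMSO.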

Experiment [5] in a line: APR_HepG2_P-H2AX_1hr: Apredica 1-hour HepG2 Assay for H2AX Phosphorylation (AID 2282673). As to conditions: high-content imaging, actives raise or lower the signal. The essentials:
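Phospho-H2A.x immunofluorescence (1:200, FITC secondary) plus Hoechst nuclear stain, quantified by high-content imaging in HepG2 after 1 hr compound exposure. Ten concentrations, 0.39 to 200 uM, in duplicate with 0.5% DMSO; fit both directions against DMSO.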

Experiment [6] is described as follows: APR_HepG2_MitoMembPot_1hr: Apredica 1-hour HepG2 Assay for Mitochondrial Membrane Potential (AID 2282675). Conditions: imaging, actives raise or lower the signal. Summed up:
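Mitochondrial membrane potential read as MitoTracker Red CMXRos intensity by automated imaging of fixed HepG2 cells. Dye at 250 nM for 30 min pre-fixation; compounds 0.39 to 200 uM for 1 hour, duplicate wells, 0.5% DMSO.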

The nature of experiment [7]: APR_HepG2_CellCycleArrest_24hr: Apredica 24-hour HepG2 Assay for Cell Cycle Arrest (AID 2282905).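 Further: cell cycle arrest scored as ratio of 2N to 4N nuclear DNA content.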 Conditions: imaging, actives raise or lower the signal. Summed up:
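After 24 h exposure at 0.39–200 uM in 0.5% DMSO, fixed cells received Hoechst 33342 staining. Imaging quantified per-nucleus DNA content; gain or loss fitted against DMSO controls.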

The nature of experiment [8]: APR_HepG2_NuclearSize_24hr: Apredica 24-hour HepG2 Assay for Nuclear Size (AID 2282907). Conditions: high-content imaging, actives raise or lower the signal. The essentials:
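Nuclear size from Hoechst 33342-stained, formaldehyde-fixed HepG2 nuclei imaged by high-content microscopy, after 24 h dosing at ten concentrations from 0.39 to 200 uM in 0.5% DMSO; gain or loss relative to DMSO baseline.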

Experiment [9] is described as follows: APR_HepG2_CellLoss_24hr: Apredica 24-hour HepG2 Assay for Cell Loss (AID 2282908).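 On AC50: fit in both directions so a hit may be cell loss or gain.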 Conditions: high-content imaging. The essentials:
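Nuclei stained with Hoechst 33342 after formaldehyde fixation (3.7%) were imaged at 20x to count cells. Exposure lasted 24 hr, at ten concentrations from 0.39 to 200 uM in duplicate, with 0.5% v/v DMSO. Fit bidirectional, relative to DMSO.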

The nature of experiment [10]: APR_HepG2_MitoticArrest_24hr: Apredica 24-hour HepG2 Assay for Mitotic Arrest (AID 2282910). Conditions: high-content imaging, actives raise or lower the signal. The essentials:
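HepG2, 24 hr dosing, 0.39–200 uM, 0.5% DMSO final. Formaldehyde-fixed, Triton-permeabilised, anti-phospho-histone H3 plus Hoechst. ArrayScan imaging at 20x; bidirectional fit vs DMSO baseline.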

Experiment [11] in a line: APR_HepG2_MitoMembPot_24hr: Apredica 24-hour HepG2 Assay for Mitochondrial Membrane Potential (AID 2282911). As to conditions: imaging, actives raise or lower the signal. Summed up:
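Mitochondrial membrane potential imaged via MitoTracker Red CMXRos (250 nM, 30 min pre-fixation) in fixed HepG2 cells with Hoechst nuclear identification. Ten concentrations 0.39–200 uM, 24 h treatment, 0.5% DMSO; CCCP as positive control.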

Experiment [12] is described as follows: APR_HepG2_MitoMass_24hr: Apredica 24-hour HepG2 Assay for Mitochondrial Mass (AID 2282912). As to conditions: high-content imaging, actives raise or lower the signal. Summed up:
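Endpoint is MitoTracker Red CMXRos (250 nM, 30 min, pre-fixation) intensity from 20x high-content imaging, nuclei located by Hoechst. Human HepG2 cells received ten concentrations from 0.39 to 200 uM in 0.5% DMSO for 24 hr, duplicate wells. Bidirectional fit relative to DMSO.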

Experiment [13] in a line: APR_HepG2_p53Act_24hr: Apredica 24-hour HepG2 Assay for p53 Activation (AID 2282913).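 Further: p53 protein immunofluorescence averaged per cell in HepG2 with Hoechst nuclei.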 Conditions: high-content imaging, actives raise or lower the signal. The essentials: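 Fluorescence imaging of formaldehyde-fixed HepG2 cells labelled for p53 and with Hoechst, 24 h after dosing (0.39–200 uM, duplicate wells, 0.5% v/v DMSO). Signal fitted in both directions relative to DMSO.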

Experiment [14] can be described thus: APR_HepG2_CellCycleArrest_72hr: Apredica 72-hour HepG2 Assay for Cell Cycle Arrest (AID 2282914). As to conditions: high-content imaging, actives raise or lower the signal. The essentials: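 Read-out: nuclear DNA content from Hoechst 33342 high-content imaging (20x, six fields/well) after 3.7% formaldehyde fixation, fitted bidirectionally against DMSO. Treatment was 72 h in HepG2, ten concentrations 0.39–200 uM, duplicate, 0.5% DMSO.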

A short description of experiment [15]: APR_HepG2_CellCycleArrest_1hr: Apredica 1-hour HepG2 Assay for Cell Cycle Arrest (AID 2282666). As to conditions: high-content imaging, actives raise or lower the signal. The essentials: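 Cell cycle arrest scored from nuclear DNA content (Hoechst 33342) using high-content imaging of fixed HepG2 cells after 1 h treatment across 0.39–200 uM, in duplicate. Gain or loss fitted relative to 0.5% DMSO.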

Experiment [16] can be described thus: APR_HepG2_MitoticArrest_1hr: Apredica 1-hour HepG2 Assay for Mitotic Arrest (AID 2282672). Conditions: high-content imaging, actives raise or lower the signal. Summed up:
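Ten-point concentration series (0.39 to 200 uM, duplicates, 0.5% v/v DMSO) applied to human HepG2 liver cells for 1 hr. High-content imaging of phospho-histone H3 and Hoechst-stained nuclei after fixation and permeabilization; DMSO-normalised bidirectional fit.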

Experiment [17] can be described thus: APR_HepG2_MicrotubuleCSK_24hr: Apredica 24-hour HepG2 Assay for Microtubule CSK Stabilty (AID 2282909). Conditions: HepG2 microtubule cytoskeleton imaging, actives raise or lower the signal. Summed up:
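Fixed HepG2 cells were stained for alpha-tubulin and imaged after 24 hr exposure to ten concentrations spanning 0.39–200 uM in 0.5% DMSO. Signal change was fitted in both directions relative to DMSO; taxol was the positive control.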

Experiment [18] in a line: APR_HepG2_CellLoss_1hr: Apredica 1-hour HepG2 Assay for Cell Loss (AID 2282668).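 Further: curves fitted both ways against DMSO so gain or loss of cells counts.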 Conditions: high-content imaging. Summed up: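 Cell number comes from high-content imaging of Hoechst-labelled nuclei in fixed HepG2 cells. Cells were exposed for 1 h to ten concentrations from 0.39 to 200 uM in 0.5% DMSO. Gain or loss was fitted against DMSO controls.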
The nature of experiment [19]: APR_HepG2_MitoMass_1hr: Apredica 1-hour HepG2 Assay for Mitochondrial Mass (AID 2282674). As to conditions: high-content imaging, actives raise or lower the signal. Summed up: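 Mitochondrial mass is taken from MitoTracker Red CMXRos (250 nM, 30 min, pre-fixation) fluorescence imaged at 20x in HepG2 cells. Exposure lasted 1 hr across ten concentrations, 0.39 to 200 uM, 0.5% DMSO; DMSO baseline, bidirectional fitting.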

In the case of `CCOC(=O)CC(SP(=S)(OC)OC)C(=O)OCC` (stereo not drawn), the compound was classed as inactive in experiment [1], in experiment [2], in experiment [3], in experiment [4], in experiment [5] and in experiment [6]. The compound was classed as inactive in [7], in [8], in experiment [9], in [10], in experiment [11] and in [12]. For the same compound, the call in experiment [13] and in experiment [14] was inactive.
As for `CCON=C(CC)C1=C(O)CC(c2c(C)cc(C)cc2C)CC1=O` (stereo not drawn), the result in [15], in experiment [1], in experiment [3], in [4], in experiment [16] and in experiment [7] was inactive. Besides, the call in [8], in [9], in [17], in [10], in experiment [11] and in experiment [12] was inactive. The result in [13] and in experiment [14] was inactive.
For the compound `COC(=O)C=C(C)OP(=O)(OC)OC`, the compound was called inactive in experiment [1], in experiment [18], in experiment [3], in [4], in [7] and in experiment [8]. In addition, the result in experiment [9], in experiment [10], in [11], in experiment [12], in [13] and in experiment [14] was inactive.
Turning to `Fc1ccc(Oc2ccnc3cc(Cl)cc(Cl)c23)cc1`, the compound was classed as inactive in [15], in experiment [1], in experiment [18], in [3], in experiment [4] and in experiment [5]. In addition, the outcome in experiment [19], in experiment [6], in experiment [7], in experiment [8], in experiment [11] and in [12] was inactive. Moreover, the outcome in experiment [13] and in experiment [14] was inactive. The AC50 (in general, the midpoint of the concentration-response curve, whichever way the signal moves) in experiment [9] was 100 µM (active); in experiment [10], 109 µM (active).
Consider `CC(C)(C)c1ccc(CSc2cnn(C(C)(C)C)c(=O)c2Cl)cc1`, for which the call in experiment [15], in [18], in [3], in [4], in experiment [8] and in experiment [10] was inactive. The result in experiment [11], in experiment [12] and in [13] was inactive. For the same compound, the half-maximal activity concentration (AC50) is 0.00406 µM (active) in experiment [1], 16.1 µM (active) in experiment [7], 2.58 µM (active) in experiment [9] and 16.1 µM (active) in experiment [14].
On to `Oc1ccccc1-c1ccccc1`, for which the result in experiment [15], in [1], in experiment [2], in experiment [3], in [4] and in [16] was inactive. Besides, the outcome in experiment [8], in experiment [9], in experiment [17], in [10], in experiment [11] and in experiment [12] was inactive. Further, the call in [13] and in [14] was inactive. Besides, the AC50 in experiment [7] was 82.1 µM (active).
Take `CS/C(C)=N/OC(=O)N(C)SN(C)C(=O)O/N=C(\C)SC`: the concentration at half-maximal activity (AC50) in experiment [1] is 0.164 µM (active); in experiment [9], 47.4 µM (active). Moreover, the outcome in experiment [2], in experiment [3], in experiment [4], in experiment [5], in experiment [19] and in experiment [7] was inactive. Moreover, the compound was called inactive in experiment [8], in experiment [10], in experiment [11], in experiment [12], in experiment [13] and in experiment [14].
